Drawing on ChEMBL document CHEMBL3433997, “St. Jude Leishmania screening dataset” (2016), this text covers inhibition for 35 compounds.

Common to all, as to format: functional
Assay [1] addresses Solute carrier family 2, facilitated glucose transporter member 1 (Homo sapiens) (UniProt P11166). Briefly: ST_JUDE_LEISH: Cytotoxicity at 2uM final concentration against transgenic Leishmania Mexicana promastigotes LmGLUT1 that are glucose transport deficient and complemented with the human glucose transporter GLUT1. Activity is measured by DNA content using SYBR green in vitro.

Assay [2] addresses Hexose transporter 1 (Plasmodium falciparum) (UniProt O97467). Briefly: ST_JUDE_LEISH: Cytotoxicity at 2uM final concentration against transgenic Leishmania Mexicana promastigotes LmPfHT that are glucose transport deficient and complemented with the Plasmodium falciparum hexose transporter. Activity is measured by DNA content using SYBR green in vitro.
The target in assay [3] is Glucose transporter (Leishmania mexicana) (UniProt O61059). Briefly: ST_JUDE_LEISH: Cytotoxicity at 2uM final concentration against transgenic Leishmania Mexicana promastigotes LmGT2 that are glucose transport deficient and complemented with the L. Mexicana glucose transporter 2. Activity is measured by DNA content using SYBR green in vitro.

Sequence of Solute carrier family 2, facilitated glucose transporter member 1 (Homo sapiens) (P11166 whole entry): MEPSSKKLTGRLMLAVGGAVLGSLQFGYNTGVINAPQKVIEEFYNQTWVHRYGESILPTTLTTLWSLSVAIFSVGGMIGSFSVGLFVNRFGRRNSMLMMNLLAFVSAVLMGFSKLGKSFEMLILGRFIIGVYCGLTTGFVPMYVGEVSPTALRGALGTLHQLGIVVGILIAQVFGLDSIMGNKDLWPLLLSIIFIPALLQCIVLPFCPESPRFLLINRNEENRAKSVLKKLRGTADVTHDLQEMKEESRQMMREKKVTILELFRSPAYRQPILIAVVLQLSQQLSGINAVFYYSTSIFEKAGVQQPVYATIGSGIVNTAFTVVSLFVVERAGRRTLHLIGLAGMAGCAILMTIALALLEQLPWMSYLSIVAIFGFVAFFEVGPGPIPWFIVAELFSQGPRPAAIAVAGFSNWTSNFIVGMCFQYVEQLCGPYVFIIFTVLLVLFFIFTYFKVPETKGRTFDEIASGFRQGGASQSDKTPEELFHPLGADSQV

In the case of `COc1ccc2nccc([C@@H](O)CN3CCC(NCc4cc5ccccc5nc4O)CC3)c2c1`, the figures for the inhibition in assay [1], in assay [2] and in assay [3] were 1.8%, 1.94% and 2%, respectively.
For `C=CCOc1cc(Cc2cnc(N)nc2N)cc(OC)c1OC`, the inhibition in assay [1] is 1.5%; in assay [2], -3.15%; in assay [3] it was -1.97%.
`O=C(N[C@@H](Cc1ccccc1)C(=O)NCc1cccc2ccccc12)c1ccc(O)c(-c2ccc(Cl)c(Cl)c2)c1`: the inhibition in assay [1] was 0.35%; in assay [2] it was 2.09%; in assay [3], 0.79%.
Taken in the same sequence, the figures for `CN(C)Cc1ccc(-c2ccc3c(Nc4ccc(Oc5ccccn5)cc4)ccnc3c2)o1` were 0.08%, 4.31% and 2.19%.
Taken in the same sequence, the figures for `c1cc(CNC2Cc3ccc(-c4cccs4)cc3C2)cc(-n2ccnc2)c1` (stereo not given) were 3.39%, 0.43% and 1.86%.
On to `CO/C(=C\C=C\c1cc2cc(Cl)c(Cl)cc2[nH]1)C(=O)NCCCN1CCN(c2cccc(Cl)c2)CC1`, for which the inhibition in assay [1] is -1.14%; in assay [2], -0.72%; in assay [3], -1.82%.
The corresponding values for `O=C(/C=C/c1ccc(Cl)c(Cl)c1)N1CCC(CN2CCC(c3c[nH]c4ccncc34)CC2)CC1` are 4.66%, 5.47% and 5.44%.
`COc1ccc(-c2cccc(NC(=O)c3cccc(C#N)c3)c2)cc1CN1CCC(O)CC1`: the inhibition was 3.79% in assay [1], 3.97% in assay [2] and 4.2% in assay [3].
Taken in the same sequence, the figures for `Cc1[nH]c2c(NCc3ccc(F)cc3)nccc2c1C` were 4.48%, 4.33% and 2.57%.
Taken in the same sequence, the figures for `CO/C(=C\C=C\c1cc2cc(Cl)c(Cl)cc2[nH]1)C(=O)NC1CCN(CCOc2ccccc2)CC1` were 8.51%, 7.84% and 0.9%.
The corresponding values for `COc1ccc(CC(=O)Nc2ccc(Nc3nc(C)cc(N(C)C)n3)cc2)cc1` are 10.3%, 17.7% and 1.53%.
Consider `COc1cccc2cc(C(=O)N[C@@H](CC(C)C)C(=O)NC(/C=N/NC(=O)c3ccccc3)CCc3ccccc3)oc12` (stereo not given in full), for which the values for the inhibition in assay [1], in assay [2] and in assay [3] were -0.59%, 2.83% and 0.75%, respectively.
Taken in the same sequence, the figures for `Nc1c2ccccc2nc2cc([N+](=O)[O-])ccc12` were 8.44%, 9.98% and 0.99%.
Turning to `COc1ccc(C2C(C(=O)Nc3cc(Cl)c(OC)cc3OC)c3ccccc3C(=O)N2C)cc1` (stereo not given), the inhibition in assay [1] was 0.28%; in assay [2] it was 1.49%; in assay [3], -1.07%.
Taken in the same sequence, the figures for `O=C(Nc1cccc(-c2ccc(-c3nc4cc(C(F)(F)F)ccc4[nH]3)cc2)c1)c1cccnc1` were 3.27%, 1.71% and -0.02%.
The corresponding values for `N#Cc1ccc(N2C[C@@H](OCc3ccccc3)C[C@H]2C(=O)NCCC(c2ccccc2)c2ccccc2)c2ccccc12` are 5.42%, 4.29% and 3.78%.
Taken in the same sequence, the figures for `Fc1ccc2[nH]c(-c3ccc(-c4ccc(CN5CCC(CCN6CCCCC6)CC5)cc4)cc3)nc2c1` were 7.35%, 9.43% and 3.31%.
For `CC(C)(C)OC(=O)Nc1cccc(-c2csc(NC(=N)N)n2)c1`, the inhibition was 0.85% in assay [1], 0.42% in assay [2] and -0.52% in assay [3].
`Cc1cc2ccccc2n1CC(=O)N1CC(C(=O)N2CCCCC2)Oc2ccccc21` (stereo not given): the inhibition is -0.25% in assay [1], 3.02% in assay [2] and 2.89% in assay [3].
Consider `CC(C)C(=O)ONC1=NC(C)(C)N(OCCCOc2cc(Cl)c(Cl)cc2Cl)C(NOC(=O)C(C)C)=N1`, for which the inhibition in assay [1] is -0.37%; in assay [2] it was 1.64%; in assay [3], -0.44%.
Taken in the same sequence, the figures for `Cc1cc(=O)c(-c2ccc(Oc3ccc(C(F)(F)F)cc3)cc2)c(C)n1O` were -1.23%, -2.25% and -1.9%.
In the case of `Cc1nc2c(-n3cc(Cn4ccnc4)c4ccccc43)ncnc2n1-c1ccc(Cl)cc1Cl`, the inhibition in assay [1] is 0.32%; in assay [2] it was 0.41%; in assay [3], -1%.
As to `COCCN1CCN(Cc2ccc(-c3cccc(-c4nc5ccccc5[nH]4)c3)cc2)CC1`, the inhibition in assay [1] was -3.03%; in assay [2], -1.3%; in assay [3], -2.88%.
The corresponding values for `CN(C)CCN(C)C(=O)c1cc(-c2ccncc2)c(-c2ccc(Cl)c(O)c2)o1` are 8.43%, 8.13% and 6.77%.
Taken in the same sequence, the figures for `Cc1cc(Nc2cccc(C(F)(F)F)c2)nc(NCc2ccccc2)n1` were 29.6%, 42.8% and 10.1%.
For the compound `CNC(=O)Cc1ccc(C(=O)Nc2cccc(-c3csc(-c4nc5ccccc5[nH]4)c3)c2)cc1`, the inhibition in assay [1] was -2.64%; in assay [2], -0.06%; in assay [3], 1.68%.
For the compound `O=C(O)c1cccc2c(-c3ccncc3)cccc12`, the inhibition in assay [1] came out at 0.79%; in assay [2], 1.26%; in assay [3], 1.31%.
Taken in the same sequence, the figures for `O=C(/C=C/c1ccc(Cl)c(Cl)c1)NCCCCCN1CCC(CCNC(=O)Cc2ccc(Cl)cc2)CC1` were 1.7%, 0.82% and 4.06%.
In the case of `CCN(CC)C(=S)N/N=C1/C(=O)Nc2c(C)cccc21`, the figures for the inhibition in assay [1], in assay [2] and in assay [3] were 6.57%, 4.85% and 1.52%, respectively.
The corresponding values for `CCOc1ccccc1C(=O)Nc1cccc(-c2nc3ncccn3c2C)c1` are 2.41%, -0.3% and -0.34%.
The corresponding values for `O=C(Nc1ccc(Cn2ncc(N3CCCNCC3)c(Cl)c2=O)cc1)Nc1cc(C(F)(F)F)cc(C(F)(F)F)c1` are 2.99%, 1% and 1.99%.
Taken in the same sequence, the figures for `CN(C)c1c(CNCCCCCCNCc2ccc3ccccc3c2N(C)C)ccc2ccccc12` were 8.79%, 8.66% and 7.38%.
As for `CCOc1cc(C)ccc1N1CCN(CCCCNC(=O)c2ccc(NC(=O)c3ccc(Cl)cc3)cc2)CC1`, the inhibition in assay [1] was 0.02%; in assay [2], -2.19%; in assay [3] it was -0.2%.
Taken in the same sequence, the figures for `Cc1ccc(S(=O)(=O)N2CCCN(C(=O)c3cc(-c4ccccc4)[nH]n3)CC2)cc1` were -1.48%, 0.45% and 0.04%.
With `CCN1CCC(N(Cc2ccc(-c3ccc(C(F)(F)F)cc3)cc2)C(=O)Cn2c(CCc3cccc(F)c3F)cc(=O)c3ccccc32)C1` (stereo not given), the inhibition in assay [1] is 0.08%; in assay [2], 1.38%; in assay [3], -0.49%.
